{"source": "the supplement of paper PMC8728848", "binders": {"B1": {"name": "MPA (Maclura pomifera), P18674 (protein)", "chain": "GVTFDDGAYTGIREINFEYNSETAIGGLRVTYDLNGMPFVAEDHKSFITGFKPVKISLEFPSEYIVEVSGYVGKVEGYTVIRSLTFKTNKQTYGPYGVTNGTPFSLPIENGLIVGFKGSIGYWLDYFSIYLSL"}}, "assay_in_all_cases": "glycan array binding signal (z-score within array); higher = stronger binding", "details_in_all_cases": "glycan notation: IUPAC condensed, linker removed", "key": {"[1]": {"target": "GlcNAc(b1-3)Gal(b1-4)GlcNAc(b1-3)Gal(b1-4)GlcNAc(b1-2)Man(a1-3)[GlcNAc(b1-3)Gal(b1-4)GlcNAc(b1-3)Gal(b1-4)GlcNAc(b1-2)Man(a1-6)]Man(b1-4)GlcNAc(b1-4)GlcNAc", "outline": "(§1)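 Glycan array data came from 3228 arrays in the Consortium for Functional Glycomics database, and only arrays with an available protein sequence were kept. Glycan names were put into IUPAC-condensed notation, and columns mapping to the same glycan were averaged. The binding signal is a within-array Z-score, averaged across arrays of one protein sequence run at different concentrations or buffers and across linkers. A negative Z-score can be read as non-binding.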"}, "[2]": {"target": "GlcNAc(b1-3)Gal(b1-4)GlcNAc(b1-3)Gal(b1-4)GlcNAc(b1-3)Gal(b1-4)GlcNAc(b1-2)Man(a1-3)[GlcNAc(b1-3)Gal(b1-4)GlcNAc(b1-3)Gal(b1-4)GlcNAc(b1-3)Gal(b1-4)GlcNAc(b1-2)Man(a1-6)]Man(b1-4)GlcNAc(b1-4)[Fuc(a1-6)]GlcNAc", "outline": "as §1"}, "[3]": {"target": "GlcNAc(b1-3)Gal(b1-4)GlcNAc(b1-3)Gal(b1-4)GlcNAc(b1-3)Gal(b1-4)GlcNAc(b1-2)[GlcNAc(b1-3)Gal(b1-4)GlcNAc(b1-3)Gal(b1-4)GlcNAc(b1-3)Gal(b1-4)GlcNAc(b1-6)]Man(a1-6)[GlcNAc(b1-3)Gal(b1-4)GlcNAc(b1-3)Gal(b1-4)GlcNAc(b1-3)Gal(b1-4)GlcNAc(b1-2)Man(a1-3)]Man(b1-4)GlcNAc(b1-4)[Fuc(a1-6)]GlcNAc", "outline": "as §1"}, "[4]": {"target": "GlcNAc(b1-3)Gal(b1-4)GlcNAc(b1-3)Gal(b1-4)GlcNAc(b1-3)Gal(b1-4)GlcNAc(b1-3)Gal(b1-4)GlcNAc(b1-2)[GlcNAc(b1-3)Gal(b1-4)GlcNAc(b1-3)Gal(b1-4)GlcNAc(b1-3)Gal(b1-4)GlcNAc(b1-3)Gal(b1-4)GlcNAc(b1-6)]Man(a1-6)[GlcNAc(b1-3)Gal(b1-4)GlcNAc(b1-3)Gal(b1-4)GlcNAc(b1-3)Gal(b1-4)GlcNAc(b1-3)Gal(b1-4)GlcNAc(b1-2)Man(a1-3)]Man(b1-4)GlcNAc(b1-4)[Fuc(a1-6)]GlcNAc", "outline": "as §1"}, "[5]": {"target": "GlcNAc(b1-3)Gal(b1-4)GlcNAc(b1-3)Gal(b1-4)GlcNAc(b1-3)GalNAc", "outline": "as §1"}, "[6]": {"target": "GlcNAc(b1-4)GlcNAc(b1-4)GlcNAc(b1-4)GlcNAc(b1-4)GlcNAc(b1-4)GlcNAc", "outline": "as §1"}, "[7]": {"target": "Man(a1-2)Man(a1-2)Man(a1-6)[Man(a1-3)]Man", "outline": "as §1"}, "[8]": {"target": "Man(a1-2)Man(a1-3)[Man(a1-2)Man(a1-6)]Man(a1-6)[Man(a1-2)Man(a1-2)Man(a1-3)]Man", "outline": "as §1"}, "[9]": {"target": "Neu5Ac(a2-3)Gal(b1-3)GalNAc(b1-4)[Neu5Ac(a2-3)]Gal(b1-4)Glc", "outline": "as §1"}, "[10]": {"target": "Neu5Ac(a2-3)Gal(b1-3)GalNAc(b1-4)[Neu5Ac(a2-8)Neu5Ac(a2-3)]Gal(b1-4)Glc", "outline": "as §1"}, "[11]": {"target": "Neu5Ac(a2-3)Gal(b1-3)GlcNAc(b1-2)Man", "outline": "as §1"}, "[12]": {"target": "Neu5Ac(a2-3)Gal(b1-3)[Neu5Ac(a2-6)]GalNAc", "outline": "as §1"}, "[13]": {"target": "Neu5Ac(a2-3)Gal(b1-4)GlcNAc(b1-2)[Neu5Ac(a2-3)Gal(b1-4)GlcNAc(b1-6)]Man(a1-6)[Neu5Ac(a2-3)Gal(b1-4)GlcNAc(b1-2)Man(a1-3)][GlcNAc(b1-4)]Man(b1-4)GlcNAc(b1-4)GlcNAc", "outline": "as §1"}, "[14]": {"target": "Neu5Ac(a2-3)Gal(b1-4)GlcNAc(b1-3)Gal(b1-4)GlcNAc(b1-3)Gal(b1-4)GlcNAc(b1-2)Man(a1-3)[Neu5Ac(a2-3)Gal(b1-4)GlcNAc(b1-3)Gal(b1-4)GlcNAc(b1-3)Gal(b1-4)GlcNAc(b1-2)Man(a1-6)]GalNAc", "outline": "as §1"}, "[15]": {"target": "Neu5Ac(a2-6)Gal(b1-4)GlcNAc(b1-3)Gal(b1-4)GlcNAc(b1-3)Gal(b1-4)GlcNAc(b1-2)Man(a1-3)[Neu5Ac(a2-6)Gal(b1-4)GlcNAc(b1-3)Gal(b1-4)GlcNAc(b1-3)Gal(b1-4)GlcNAc(b1-2)Man(a1-6)]GalNAc", "outline": "as §1"}, "[16]": {"target": "Neu5Ac(a2-6)GlcNAc(b1-4)GlcNAc", "outline": "as §1"}, "[17]": {"target": "Neu5Ac(a2-8)Neu5Ac(a2-3)[GalNAc(b1-4)]Gal(b1-4)Glc", "outline": "as §1"}, "[18]": {"target": "Neu5Ac(a2-8)Neu5Ac(a2-8)Neu5Ac(a2-3)[Gal(b1-3)GalNAc(b1-4)]Gal(b1-4)Glc", "outline": "as §1"}, "[19]": {"target": "Neu5Gc(a2-3)Gal(b1-4)Glc", "outline": "as §1"}, "[20]": {"target": "Neu5Gc(a2-8)Neu5Gc(a2-3)Gal(b1-4)GlcNAc(b1-3)Gal(b1-4)GlcNAc", "outline": "as §1"}}, "note": "Many of the other results were omitted from the sample, so the strongest signals are more common in it than they were."}
{"binder": "B1", "values": [{"measurement": "glycan array binding signal (z-score)", "setting": "[1]", "value": 3.5}, {"measurement": "glycan array binding signal (z-score)", "setting": "[2]", "value": 5.73}, {"measurement": "glycan array binding signal (z-score)", "setting": "[3]", "value": 4.46}, {"measurement": "glycan array binding signal (z-score)", "setting": "[4]", "value": 0.56}, {"measurement": "glycan array binding signal (z-score)", "setting": "[5]", "value": -0.343}, {"measurement": "glycan array binding signal (z-score)", "setting": "[6]", "value": -0.082}, {"measurement": "glycan array binding signal (z-score)", "setting": "[7]", "value": -0.161}, {"measurement": "glycan array binding signal (z-score)", "setting": "[8]", "value": -0.215}, {"measurement": "glycan array binding signal (z-score)", "setting": "[9]", "value": -0.301}, {"measurement": "glycan array binding signal (z-score)", "setting": "[10]", "value": -0.179}, {"measurement": "glycan array binding signal (z-score)", "setting": "[11]", "value": 1.21}, {"measurement": "glycan array binding signal (z-score)", "setting": "[12]", "value": 0.304}, {"measurement": "glycan array binding signal (z-score)", "setting": "[13]", "value": -0.334}, {"measurement": "glycan array binding signal (z-score)", "setting": "[14]", "value": 3.56}, {"measurement": "glycan array binding signal (z-score)", "setting": "[15]", "value": 6.71}, {"measurement": "glycan array binding signal (z-score)", "setting": "[16]", "value": -0.39}, {"measurement": "glycan array binding signal (z-score)", "setting": "[17]", "value": -0.273}, {"measurement": "glycan array binding signal (z-score)", "setting": "[18]", "value": -0.044}, {"measurement": "glycan array binding signal (z-score)", "setting": "[19]", "value": -0.156}, {"measurement": "glycan array binding signal (z-score)", "setting": "[20]", "value": -0.219}]}
